For test [1] the following is noted: Ebola virus entry assay, green fluorescence channel.
For test [2] the following is noted: Ebola virus entry assay, blue channel fluorescence.
The conditions of test [3]: Ebola virus entry assay, green fluorescence channel. The source holds these as a separate data set.
For test [4] the following is noted: Ebola virus entry assay, ratio channel readout.
For test [5] the following is noted: Ebola virus entry assay, ratio channel.
The nature of test [6]: qHTS Assay for Identifying Gametocytocidal Compounds (AID 743244; active = well fitted curve in the direction sought with a large enough effect;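 also: % is scaled to controls: 0 for no effect and ±100 for the full control effect; actives lower the fluorescent signal which means gametocytes are killed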). Conditions: P. falciparum 3D7 stage III-V gametocytes, alamarBlue, 72 h; max response: stronger effect = lower value. In short, it runs like this: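 In this qHTS viability screen, late-stage 3D7 gametocytes are incubated with compound for 72 h, then with alamarBlue for 24 h; reduced resorufin fluorescence marks killing.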

Test [7] has as its target T1, Hexokinase-4 (Homo sapiens) + Glucokinase regulatory protein (Homo sapiens) (UniProt P35557+Q14397). In words: qHTS assay for inhibitors of recombinant human GCK-GKRP interaction: ADP-Glo assay (AID 743206; active = well fitted curve in the direction sought with a large enough effect;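 also: plate controls were DMSO plus enzyme for no effect and no enzyme for full effect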). Conditions: ADP-Glo luminescence, 60 min, 0% = vehicle-only wells with enzyme present; series mostly up to 76.9 µM. In short, it runs like this:
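Pin-transferred compounds meet a 15 nM GST-GCK/15 nM FLAG-GKRP/2 uM S6P mix (dispense concentrations). ATP is then added to 0.4 mM final with 5 mM glucose, and the reaction runs 60 min at room temperature. ADP is quantified luminescently.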
Background: Quantitative high-throughput screening tests each substance at several concentrations.

The target in test [8] is T1, Hexokinase-4 (Homo sapiens) + Glucokinase regulatory protein (Homo sapiens). In words: qHTS assay for inhibitors of recombinant human GCK-GKRP interaction: HTRF assay (AID 743207; active = well fitted curve in the direction sought with a large enough effect;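 also: 0% = DMSO with GCK present and -100% = DMSO wells lacking GCK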). Conditions: recombinant GCK-GKRP HTRF binding, 60 min; series mostly up to 57.5 µM. In outline: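 HTRF read-out (ex 320 nm; 615/665 nm emission) after 60 min RT equilibration of 5 nM GST-GCK, 5 nM FLAG-GKRP, 2 uM S6P, compound and anti-FLAG/anti-GST detection antibodies; signal normalized between DMSO wells with and without GCK.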

Test [9] in a line: qHTS profiling of the MIPE4 collection as inhibitors of Plasmodium falciparum (3D7) proliferation (AID 743344; call rule not given here;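 also: scaled between DMSO vehicle wells and 0.29 µM artemisinin as full inhibition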). The settings on record: P. falciparum 3D7 in erythrocytes, SYBR Green DNA fluorescence, 72 h. In outline:
(§1)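 Parasite DNA was quantified by SYBR Green I fluorescence (ex 485, em 535 nm) after overnight lysis in saponin/Triton buffer at room temperature. Cultures at 0.3% parasitemia and 2.5% hematocrit were first exposed to compound for 72 h at 37 C; signals were normalised to artemisinin (0.29 uM) and vehicle wells.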

Test [10] can be described thus: qHTS profiling of the MIPE4 collection as inhibitors of Plasmodium falciparum (DD2) proliferation (Rep 2) (AID 743346; call rule not given here). The settings on record: P. falciparum Dd2 in erythrocytes, SYBR Green DNA, 72 h. In outline:
as §1

Test [11] is described as follows: qHTS profiling of the MIPE4 collection as inhibitors of Plasmodium falciparum (HB3) proliferation (AID 743347; call rule not given here;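 also: plate controls were DMSO vehicle wells for no effect and artemisinin wells for full effect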). The settings on record: P. falciparum HB3 in erythrocytes, SYBR Green DNA, 72 h. In outline:
as §1

The conditions of test [12]: Ebola virus entry assay, blue channel fluorescence. This is another data set of the same source.
Where [13] appears, read: at 28.5 µM (top of the series) unless noted.
[14] abbreviates: at 0.217 µM (top of the series).

Results filed as inconclusive are left out. For part of these data: Potency and affinity values are given separately. Active and inactive are the calls of the source. Numbered stars: 1 amine (or outer) side, 2 acyl side, 3 side chain; on linkers, the order of the positions; unused ones are H or OH. Starred links: 1 amine or outer side, 2 acyl side, 3 side chain; linkers in the order of their positions; H or OH if unused. Positions of bridges follow the written chain, without caps; N, C: chain ends. Bridge positions count the residues as written; N and C are the ends. Non-standard residues stand in square brackets, D forms with d. Square brackets hold non-standard residues; d marks the D form. Residues, ends and D or L forms follow the SMILES beside them. Peptide text beside a SMILES is read from it. I, II: the chains in the order shown. ξ: configuration not given here. *: point of attachment. Actinocin(9to1) = Cc1c2oc3c(C)ccc(C(=O)[*:1])c3nc-2c(C(=O)[*:2])c(N)c1=O; ΔAla(3-NHCONH2) = NC(=O)NC=C(N)C(=O)O; X1 = NC1=NCCC(C(N[*:1])C(=O)[*:2])N1; NMeV = CN[C@H](C(=O)O)C(C)C; ξβ3hOrn = NCCCC(N)CC(=O)*; Dap = NC[CH](N)C(=O)O; Sar = CNCC(=O)O
For efficacy in this document: 0% is about no effect.

T1 sequence (P35557 whole entry, looked up): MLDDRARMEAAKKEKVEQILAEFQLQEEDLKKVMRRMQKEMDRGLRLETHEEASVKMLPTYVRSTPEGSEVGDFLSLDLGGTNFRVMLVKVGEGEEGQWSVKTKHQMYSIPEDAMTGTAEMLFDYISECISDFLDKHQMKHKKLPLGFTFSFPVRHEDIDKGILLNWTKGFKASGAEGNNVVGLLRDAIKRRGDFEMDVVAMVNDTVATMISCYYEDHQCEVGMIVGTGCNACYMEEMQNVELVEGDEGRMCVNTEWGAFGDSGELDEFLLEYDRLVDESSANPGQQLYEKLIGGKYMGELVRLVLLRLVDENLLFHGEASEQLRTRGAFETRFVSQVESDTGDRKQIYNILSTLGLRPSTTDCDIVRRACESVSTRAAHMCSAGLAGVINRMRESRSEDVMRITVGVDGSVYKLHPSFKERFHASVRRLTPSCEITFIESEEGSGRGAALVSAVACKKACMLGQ
T1 sequence (Q14397 whole entry, looked up): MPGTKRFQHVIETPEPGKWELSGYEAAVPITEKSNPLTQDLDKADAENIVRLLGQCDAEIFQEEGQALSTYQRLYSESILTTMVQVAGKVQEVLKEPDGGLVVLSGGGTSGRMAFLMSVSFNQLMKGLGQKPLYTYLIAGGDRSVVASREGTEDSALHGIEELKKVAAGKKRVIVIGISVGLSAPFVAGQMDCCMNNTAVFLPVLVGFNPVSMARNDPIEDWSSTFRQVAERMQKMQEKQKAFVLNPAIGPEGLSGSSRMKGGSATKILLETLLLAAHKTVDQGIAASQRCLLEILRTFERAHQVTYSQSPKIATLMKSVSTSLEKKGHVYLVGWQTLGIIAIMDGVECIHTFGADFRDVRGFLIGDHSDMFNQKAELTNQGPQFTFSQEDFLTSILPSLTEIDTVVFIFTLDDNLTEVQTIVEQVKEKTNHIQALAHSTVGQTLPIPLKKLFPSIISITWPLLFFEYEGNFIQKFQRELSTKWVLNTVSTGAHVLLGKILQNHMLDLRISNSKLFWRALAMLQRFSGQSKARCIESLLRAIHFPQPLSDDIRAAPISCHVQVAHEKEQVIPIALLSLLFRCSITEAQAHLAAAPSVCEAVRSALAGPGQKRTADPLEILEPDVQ

On to `Nc1ccn([C@@H]2O[C@H](CO)[C@@H](O)C2(F)F)c(=O)n1`, for which, in test [1], the efficacy was -29.1% (inactive). The compound was called inactive in [2], in test [3], in [4] and in test [5].
On to `CCCCc1ncc(/C=C(\Cc2cccs2)C(=O)O)n1Cc1ccc(C(=O)O)cc1`, for which the efficacy in test [1] is -11.8% (inactive). Also, the result in test [2], in [3], in [4] and in [5] was inactive.
Turning to `CC(C)c1c(C(=O)Nc2ccccc2)c(-c2ccccc2)c(-c2ccc(F)cc2)n1CC[C@@H](O)C[C@@H](O)CC(=O)O`, in test [1], the efficacy was 32.2% (inactive). In addition, the compound was classed as inactive in [2], in [3], in [4] and in test [5].
For the compound `C[C@]12CC[C@H]3[C@@H](CCC4=CC(=O)CC[C@@H]43)[C@@H]1CC[C@@H]2OC(=O)CCc1ccccc1`, the max response in test [6] was 0.188% (inactive). For the same compound, the efficacy in [1] was -39.3% (inactive). The outcome in [2], in test [3] and in test [4] was inactive.
With `NCC1(CC(=O)O)CCCCC1`, the outcome in test [7], in [8], in test [2], in test [3], in [4] and in test [5] was inactive. Moreover, the max response in test [6] is 10.3% (inactive). Also, the parasite growth, % of DMSO control in test [9] (setting [13]) amounted to 58.3%. The parasite growth, % of control (lower = inhibition) in [10] (setting [13]) turned out to be 75.9%. The growth, % of control in test [11] (setting [13]) came to 94.9%. In [1], the efficacy was -9.69% (inactive).
`NC(=O)N1c2ccccc2CC(=O)c2ccccc21`: the efficacy in test [1] is -11.2% (inactive). Besides, the result in test [2], in test [3] and in test [12] was inactive.
For `CCC(C(N)=O)N1CCCC1=O` (stereo not drawn), the max response in test [6] was -7.9% (inactive). Besides, the efficacy in [1] was -12.2% (inactive). Also, the compound was called inactive in [2], in test [3], in test [4] and in test [5].
`NCCCC(N)CC(=O)NCC1NC(=O)C(CO)NC(=O)C(N)CNC(=O)C(C2CCN=C(N)N2)NC(=O)C(=CNC(N)=O)NC1=O` (stereo not drawn) (H-[Dap]S[Dap](ξβ3hOrn)[ΔAla(3-NHCONH2)][X1]; lactam 1-C; configuration not given here): the parasite growth, % of DMSO control in [9] (setting [14]) worked out at 92.7%; in test [9] (at 28.5 µM (top of the series)), 101%. For the same compound, the parasite growth, % of control (lower = inhibition) in test [10] (setting [14]) turned out to be 121%; in test [10] (at 28.5 µM (top of the series)), 113%. The growth, % of control came to 101% in test [11] (setting [14]) and 86.8% in test [11] (at 28.5 µM (top of the series)). The efficacy in test [1] is 13% (inactive). In addition, the compound was called inactive in [2], in test [3] and in [4].
Consider `CN(N=O)C(=O)N[C@@H]1[C@@H](O)[C@H](O)[C@@H](CO)O[C@@H]1O`, for which, in [1], the efficacy is -17.3% (inactive). Also, the compound was classed as inactive in test [2], in test [3], in [4] and in test [5].
With `O=C1NC(c2ccccc2)(c2ccccc2)C(=O)N1COP(=O)(O)O`, in [1], the efficacy was -16% (inactive). Moreover, the call in [2], in [3], in test [4] and in test [5] was inactive.
For the compound `N[C@@H]1C[C@H]1c1ccccc1`, in test [6], the max response is 21.9% (inactive). Besides, in test [1], the efficacy is -26.4% (inactive). For the same compound, the compound was classed as inactive in test [2], in [3], in test [4] and in test [5].
Turning to `CC(c1cc2ccccc2s1)N(O)C(N)=O` (stereo not drawn), in [1], the efficacy is -17.4% (inactive). Besides, the result in test [2], in [3], in test [4] and in test [5] was inactive.
With `O=C1OCCN1/N=C/c1ccc([N+](=O)[O-])o1`, the efficacy in [1] is 18% (inactive). Besides, the outcome in [2], in test [3], in [4] and in test [5] was inactive.
Regarding `C=C1CC[C@@]2(O)[C@H]3Cc4ccc(O)c5c4[C@@]2(CCN3CC2CC2)[C@H]1O5`, in test [6], the max response is 7.59% (inactive). For the same compound, in [1], the efficacy was 46.6% (inactive). Also, the compound was classed as inactive in test [2], in test [3], in test [4] and in test [5].
Usually AC50 stands for the midpoint of the concentration-response curve, whichever way the signal moves. For the compound `CC(=O)O[C@]1(C(C)=O)CC[C@H]2[C@@H]3C=C(Cl)C4=CC(=O)[C@@H]5C[C@@H]5[C@]4(C)[C@H]3CC[C@@]21C`, the efficacy in [1] is 67.4% (inactive). Also, the outcome in test [2], in test [3] and in test [4] was inactive. The AC50 in test [5] is 3.55 µM (active).
For `CNS(=O)(=O)Cc1ccc2[nH]cc(CCN(C)C)c2c1`, the efficacy in test [1] is 17.1% (inactive). Also, the outcome in test [2], in [3], in test [4] and in [5] was inactive.
`CC1(C)S[C@@H]2[C@H](NC(=O)[C@H](N)c3ccccc3)C(=O)N2[C@H]1C(=O)O`: in test [1], the efficacy was -14% (inactive). Besides, the outcome in test [2], in test [3], in [4] and in [5] was inactive.
Turning to `Cc1cccc(C)c1OCC(C)N` (stereo not drawn), the efficacy in [1] was -20.8% (inactive). Besides, the result in test [2], in test [3], in [4] and in test [5] was inactive.
For `CO/N=C1\CN(c2nc3c(cc2F)c(=O)c(C(=O)O)cn3C2CC2)CC1CN` (stereo not drawn), the efficacy in test [1] is -13.2% (inactive). Also, the compound was classed as inactive in [2], in test [3], in [4] and in test [5].
As for `CCOC(=O)N1CCC(=C2c3ccc(Cl)cc3CCc3cccnc32)CC1`, the efficacy in test [1] was 62.3% (inactive). Also, the call in test [2], in [3] and in [4] was inactive. The AC50 in [5] was 6.31 µM (active).
In the case of `Nc1nc2c(ncn2COCCO)c(=O)[nH]1`, the efficacy in test [1] is -5.83% (inactive). For the same compound, the call in [2], in [3], in [4] and in [5] was inactive.
As to `Cc1ccccc1N1C(=O)c2cc(S(N)(=O)=O)c(Cl)cc2NC1C` (stereo not drawn), the efficacy in test [1] was 25.2% (inactive). The compound was called inactive in [2], in test [3], in test [4] and in [5].
Take `CC(C(=O)O)c1cccc(C(=O)c2ccccc2)c1` (stereo not drawn): the efficacy in [1] was 11.5% (inactive). Besides, the call in [2], in test [3] and in test [12] was inactive.
For the compound `NS(=O)(=O)c1cc2c(cc1Cl)NC=NS2(=O)=O`, the efficacy in [1] is -8.1% (inactive). In addition, the compound was classed as inactive in [2], in test [3] and in test [12].
With `CCOC(=O)c1ncn2c1CN(C)C(=O)c1cc(F)ccc1-2`, in test [9] (setting [13]), the parasite growth, % of DMSO control stood at 69.1%. Moreover, in test [10] (setting [13]), the parasite growth, % of control (lower = inhibition) came to 74.8%. The compound further gave a growth, % of control in test [11] (setting [13]) of 94.6%. Moreover, the efficacy in [1] is -22.5% (inactive). Besides, the compound was classed as inactive in test [2], in test [3], in [12] and in test [5].
For `Cc1c2oc3c(C)ccc(C(=O)N[C@@H]4C(=O)N[C@H](C(C)C)C(=O)N5CCC[C@H]5C(=O)N(C)CC(=O)N(C)[C@@H](C(C)C)C(=O)O[C@@H]4C)c3nc-2c(C(=O)N[C@@H]2C(=O)N[C@H](C(C)C)C(=O)N3CCC[C@H]3C(=O)N(C)CC(=O)N(C)[C@@H](C(C)C)C(=O)O[C@@H]2C)c(N)c1=O` (I: T[dV]P[Sar][NMeV] / II: T[dV]P[Sar][NMeV]; ester I:1-I:C, II:1-II:C; linker I:N-II:N via Actinocin(9to1)), the efficacy in test [1] is 27.3% (inactive). Moreover, the compound was classed as inactive in [2], in test [3], in [4] and in test [5].
As for `CN(C)[C@@H]1C(=O)C(C(N)=O)=C(O)[C@@]2(O)C(=O)C3=C(O)c4c(O)cccc4[C@@](C)(O)[C@H]3C[C@@H]12`, in test [6], the max response was 8.32% (inactive). The compound further yielded a parasite growth, % of DMSO control in test [9] (setting [13]) of 28.7%. Moreover, the parasite growth, % of control (lower = inhibition) in test [10] (setting [13]) was 30.2%. For the same compound, the growth, % of control in test [11] (setting [13]) came to 32.8%. Besides, the efficacy in test [1] was 106% (inactive). Also, the compound was classed as inactive in [2], in test [3], in test [4] and in test [5].

These data come from PubChem BioAssay (NCATS).
